Screening data: PubChem BioAssay, several laboratories
Bead autofluor: compound fluorescence in toxin protease inhibitor counterscreen | fluorescence intensity (concentration not given with the values) | compound autofluorescence counterscreen, microsphere flow cytometry; active compounds read high | 360,000 compounds, 3.1% hits; in the data active means fluorescence intensity above about 16000; inconclusive means no clear call, values can overlap the other calls
Anthrax LF inh2: inhibitors of Bacillus anthracis lethal factor protease. inhibition, % at 10 µM. P15917. multiplex microsphere protease cleavage assay, LF. AID 588501. 360,000 compounds, 0.12% hits
Target sequence (P15917 whole entry, looked up): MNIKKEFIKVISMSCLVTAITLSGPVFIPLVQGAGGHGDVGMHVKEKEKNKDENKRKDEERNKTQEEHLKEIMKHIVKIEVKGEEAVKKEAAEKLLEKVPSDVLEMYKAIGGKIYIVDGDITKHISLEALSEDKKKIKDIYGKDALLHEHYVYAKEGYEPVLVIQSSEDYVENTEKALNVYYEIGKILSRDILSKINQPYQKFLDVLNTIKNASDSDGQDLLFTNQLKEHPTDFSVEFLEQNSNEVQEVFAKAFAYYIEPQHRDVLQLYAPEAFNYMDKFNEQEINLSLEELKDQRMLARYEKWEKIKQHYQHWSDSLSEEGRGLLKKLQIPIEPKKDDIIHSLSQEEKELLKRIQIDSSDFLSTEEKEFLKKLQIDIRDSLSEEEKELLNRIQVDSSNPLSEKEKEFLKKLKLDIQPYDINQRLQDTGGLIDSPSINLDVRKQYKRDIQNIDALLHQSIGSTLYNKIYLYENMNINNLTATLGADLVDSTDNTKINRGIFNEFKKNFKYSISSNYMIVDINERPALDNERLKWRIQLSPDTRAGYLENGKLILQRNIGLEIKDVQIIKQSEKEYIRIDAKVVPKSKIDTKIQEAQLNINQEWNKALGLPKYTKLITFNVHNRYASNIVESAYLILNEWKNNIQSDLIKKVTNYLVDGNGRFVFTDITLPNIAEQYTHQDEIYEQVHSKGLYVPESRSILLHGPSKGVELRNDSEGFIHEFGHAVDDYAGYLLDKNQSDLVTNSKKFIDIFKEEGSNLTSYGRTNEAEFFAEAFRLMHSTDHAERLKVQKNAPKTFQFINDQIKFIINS
BoNT F protease: blocks Botulinum neurotoxin F light chain protease; Multiplex microsphere protease cleavage assay, flow cytometry; inhibition, % at 10 µM; 360,000 compounds, 0.22% hits; AID 588497; in the data active means inhibition above about 35%, passing the limit was not always enough; inconclusive means no clear call, values can overlap the other calls
BH1578 lux ind: quorum light induction in luxS cqsA deficient V. cholerae; V. cholerae BH1578 lux reporter, luminescence, 6 h; activation, % at 18.7 µM; 350,000 compounds, 0.16% hits; AID 588436; in the data active means activation mostly above about 9.7%, no sharp cut-off; inconclusive means no clear call, values can overlap the other calls; inactive means mostly below about 3.7%
BJeLR viability: BJeLR cell viability loss. 300,000 compounds, 0.17% hits. BJeLR (HRASV12) viability, CellTiter-Glo ATP luminescence, 48 h. inhibition, % (test concentration not listed). AID 1554; in the data active means inhibition above about 50%; inconclusive means no clear call, values can overlap the other calls
BoNT A protease: blocks Botulinum neurotoxin A light chain protease; multiplex microsphere protease substrate cleavage, flow cytometry; inhibition, % at 10 µM; 360,000 compounds, 0.17% hits; AID 588499
Hits are given with their value; n = inactive; u = inconclusive; x = no result shown. Sampled rows, rich in hits. Any-hit rate of the full collection: about 3.7%. Unless noted, no stated cut-off is given here; in the data, active means inhibition above about 30%; inconclusive means no clear call, values can overlap the other calls; inactive means below that.

SMILES	Bead autofluor	Anthrax LF inh2	BoNT F protease	BH1578 lux ind	BJeLR viability	BoNT A protease
COC(=O)c1cc2c(C)c(C)c3ccccn3c-2c1C(=O)OC	n	n	n	n	n	n
Cc1ccc(-c2noc(CCCC(=O)NCC3CCCO3)n2)cc1 (stereo not drawn)	n	n	n	n	n	n
Nn1c(SCC(=O)N2CCCC2)nnc1-c1cccs1	n	n	n	n	x	n
CCCCOc1ccc(C(=O)NCCCC(=O)N2CCCCC2)cc1	n	n	n	n	n	n
COc1cc(/C=C/C(=O)c2ccc(Cl)s2)cc(OC)c1O	21357	n	n	n	n	u
Cc1ccc(-c2nc3sc4c(c3c(=O)n2N)CCCC4)cc1	n	n	n	n	n	u
COc1ccccc1NC(=O)CNS(=O)(=O)c1ccccc1	21927	n	n	n	n	u
C[C@H]1CN([C@@H](C)CO)S(=O)(=O)c2ccc(C#Cc3ccccn3)cc2O[C@@H]1CN(C)C(=O)C1CC1	n	n	n	n	x	n
Cn1c(Oc2cccnc2CN2CCCC2)nc2cc(-c3cccc(C(F)(F)F)c3)sc2c1=O	n	n	n	n	x	n
Cc1cccc(Cn2c(Sc3nc(C)cs3)nc3c2c(=O)[nH]c(=O)n3C)c1	19241	n	n	n	n	u
COc1ccc(C2OC(CCc3ccccc3)CC3=C2C(=O)OC(C)(C)O3)cc1 (stereo not drawn)	n	n	n	x	x	n
CNc1ncnc2c1ncn2[C@H]1CN(Cc2ccc(OC)cc2)C[C@@H](CO)O1	n	n	n	n	x	n
CC(C)c1ccc2c(c1)CCC1C(C)(CN)CCCC21C (stereo not drawn)	n	n	n	n	107	n
NC(=O)c1ccccc1NC(=O)NC1CCCCC1	22128	n	n	n	n	u
O=C(COC(=O)c1ccccc1Br)NCCc1ccc(F)cc1	n	n	43	n	n	n
COc1ccc2cc(C3(C)NC(=O)N(CC(=O)NCc4ccco4)C3=O)ccc2c1 (stereo not drawn)	21910	n	n	n	n	n
COc1cnn(-c2cccc(Cl)c2)c(=O)c1Cl	n	n	n	n	n	n
COc1ccccc1C#CC1=CC(=O)CC(C)(C)C1	n	n	n	n	x	n
OCCNc1nc(Nc2ccccc2)nc2ccccc12	n	n	n	17	n	n
O=C(c1cccc(C(F)(F)F)c1)N1CCCC1	16789	n	n	n	n	u
COc1cccc(CN2CCSCC2)c1OC	n	n	n	n	n	n
O=C(Nc1ccccc1)N1CCC(C(=O)N(Cc2ccco2)Cc2cccs2)CC1	20994	n	n	n	n	u
C[C@@H]1CN([C@@H](C)CO)C(=O)c2cc(NC(=O)Nc3ccccc3)ccc2O[C@@H](C)CCCCO[C@H]1CN(C)C(=O)Nc1ccc(C(F)(F)F)cc1	n	n	n	n	x	n
Cc1oc(-c2ccc(Cl)cc2)nc1CN1CCC(C(=O)NCc2ccco2)CC1	n	n	n	n	n	n
CCOC(=O)C1CCN(C(=O)c2ccc3c(c2)OCO3)CC1	22950	n	n	n	n	n
SMILES	Bead autofluor	Anthrax LF inh2	BoNT F protease	BH1578 lux ind	BJeLR viability	BoNT A protease
CCOC(=O)Cc1nnc(NC(=O)C(CC)Sc2nc(C)cc(=O)[nH]2)s1 (stereo not drawn)	n	n	n	n	n	n
O=C(NCCN1CCOCC1)c1cc2sccc2n1Cc1ccc(Cl)cc1	16131	n	n	n	n	n
COC(=O)c1ccc(COC(=O)C2CCN(S(=O)(=O)c3c(C)cc(C)cc3C)CC2)o1	n	n	n	n	x	n
COC(=O)c1ccccc1NS(=O)(=O)c1ccc(F)cc1	20259	n	n	n	n	u
COCc1nnc(NS(=O)(=O)c2ccc(C)cc2)s1	n	n	n	n	n	n
Cc1ccc(NC(=O)c2noc3c2CC(C(C)(C)C)CC3)cc1 (stereo not drawn)	n	n	n	n	n	n
CCCCC(=O)N(C)c1c(CC)nc2c(OCc3cc(Cl)cc(Cl)c3)cccn12	n	n	n	n	x	n
C1CCCN(CCCCN2CCCCCC2)CC1	21776	n	n	n	n	n
CC1(C(=O)NC2CCCC2)CCC(=O)N1Cc1cccs1 (stereo not drawn)	22707	n	n	n	n	u
Cn1c(NCCc2ccncc2)nc2cc(-c3cccc(C(F)(F)F)c3)sc2c1=O	n	n	n	n	x	n
CCN(CC)Cc1c[nH]c2c(C(=O)OC)cccc12	n	n	n	17	n	n
O=C(N/C(=C/c1ccc(F)cc1)C(=O)N1CCOCC1)c1ccccc1	30895	u	u	n	n	u
CN1CCN(S(=O)(=O)c2cccc(S(=O)(=O)c3cccc(S(=O)(=O)N4CCN(C)CC4)c3)c2)CC1	21260	n	n	n	n	n
CC(C)CC(=O)NCCc1ccncc1	22906	n	n	n	n	n
NS(=O)(=O)c1cccc(NC(=O)COC(=O)CCC(=O)c2cccs2)c1	n	n	n	n	x	n
Cc1ccc(NC(=S)NCCCN2CCOCC2)cc1C	n	n	n	n	n	n
COC(=O)c1cn(C)c2ccc(S(=O)(=O)N3CCCC3)cc2c1=O	20045	n	n	n	n	n
N#Cc1c(-n2ccnc2)cccc1-n1ccnc1	21837	n	n	n	n	n
Cc1ccc(S(=O)(=O)CCC(=O)OCC(=O)Nc2cccc(S(=O)(=O)N3CCCCC3)c2)cc1	n	n	n	n	x	n
COC(=O)CNC(=O)CNC(=O)Nc1ccccc1	19345	n	n	n	n	u
CC(=O)Nc1cc(-c2cccc(N)c2)cn2c(-c3ccccc3)cnc12	n	n	n	n	x	n
Cc1ccccc1C(O)c1ccccn1 (stereo not drawn)	24308	n	n	n	n	n
CCn1cc(C(=O)NCCCOC)c(=O)c2cc(S(=O)(=O)N3CCC(C)CC3)ccc21	n	n	n	n	n	n
O=C1CC(=C2c3ccccc3-c3ccccc32)C(=O)N1CCN1CCN(c2ccccc2)CC1	19425	n	n	n	n	n
CCOC(=O)/C(=C\c1cccnc1)C(=O)c1cc(C(C)=O)c(Nc2ccccc2)s1	n	n	n	n	53	n
COc1ccc(NC(=O)C2(C)Cc3c(-c4cccc(C(F)(F)F)c4)ccnc3O2)cc1OC (stereo not drawn)	n	n	n	n	x	n
COc1cc(C=CC(=O)N2CCN(CC(=O)N3CCCC3)CC2)cc(OC)c1OC	n	n	n	n	x	n
O=C(Cn1nnc(-c2ccccc2)c1COc1ccc2ccccc2c1)NCC1CC1	n	n	n	n	x	n
CCn1cc(C(=O)NCc2ccccn2)c(=O)c2cc(S(=O)(=O)N3CCCCC3)ccc21	x	x	x	x	n	x
